Screening results from PubChem.
Shown are actives, neighbours in structure and some others; about 31% of the full set was active somewhere.
CYP2C19 act – activators of human cytochrome P450 2C19 | 96,000 tested, under 10 active | activation factor at 5 µM | recombinant CYP2C19, luciferin-H EGE luminescence; hits give high values; 0 = fully inhibited enzyme, 1 = untreated enzyme | P33261 | AID 1025;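 active = activation factor of at least 2 at 5 µM in the primary screen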;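 also: 0 = wells with 2.5 mM tranylcypromine and 1 = vehicle-only wells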
CYP2C19 inhib – inhibitors of human CYP2C19; inhibition, % at 5 µM; P33261; hit rate 21% among 96,000; CYP2C19 Supersomes, luciferin-H EGE luminescence, 30 min;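 active = CYP2C19 inhibition above a set limit at 5 µM in the primary screen, cut at about 50% in these data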;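 also: plate controls were negative control wells for no effect and 2.5 mM tranylcypromine positive control for full effect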
CYP2C9 act – increases human cytochrome P450 2C9 activity | recombinant CYP2C9, luciferin-H conversion, luminescence; hits give high values; factor 1 = untreated enzyme, 0 = blocked | activation factor at 5 µM | hit rate 1.4% among 96,000 | AID 1024;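 active = activation factor of 2 or more for CYP2C9 at a 5 µM dose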;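 also: 0 = sulfaphenazole-blocked wells and 1 = vehicle-only wells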
Target sequence (P11712 whole entry, looked up): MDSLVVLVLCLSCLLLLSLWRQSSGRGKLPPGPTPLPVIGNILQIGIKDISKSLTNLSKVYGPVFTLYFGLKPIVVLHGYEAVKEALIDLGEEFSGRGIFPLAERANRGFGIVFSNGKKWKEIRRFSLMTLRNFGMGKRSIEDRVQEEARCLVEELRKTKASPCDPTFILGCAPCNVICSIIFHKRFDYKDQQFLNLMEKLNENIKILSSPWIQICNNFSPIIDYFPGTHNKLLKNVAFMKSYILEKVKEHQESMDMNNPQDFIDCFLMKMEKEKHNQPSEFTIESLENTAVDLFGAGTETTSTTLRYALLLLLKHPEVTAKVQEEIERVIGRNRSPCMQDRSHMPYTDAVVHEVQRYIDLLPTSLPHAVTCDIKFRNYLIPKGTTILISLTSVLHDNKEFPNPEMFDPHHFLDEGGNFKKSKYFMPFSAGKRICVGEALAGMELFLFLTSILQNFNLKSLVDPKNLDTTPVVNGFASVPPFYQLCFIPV
CYP2C9 inhib – inhibitors of human CYP2C9; CYP2C9 Supersomes, luciferin-H conversion, luminescence; inhibition, % at 5 µM; hit rate 20% among 96,000; AID 777;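 active = blocking of liver enzyme CYP2C9 beyond about 50% at 5 µM, limit read from the data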
PLAP act – activates human placental alkaline phosphatase; activation fold at 20 µM; purified PLAP enzyme, luminescent substrate read-out; hits give high values; hit rate 1.2% among 96,000; P05187; in the data active = activation fold above about 2
Starred values were filed as active, the others as inactive.

SMILES | CYP2C19 act | CYP2C19 inhib | CYP2C9 act | CYP2C9 inhib | PLAP act
COCCn1nnnc1C(c1ccc2ncccc2c1)N1CCc2ccccc21 (stereo not given) | 0.1 | 94* | 0.2 | 80* | 1.5
CCOC(=O)c1cccc(NS(=O)(=O)c2ccc(NC(C)=O)cc2)c1 | 0 | 100* | 0 | 98* | 1.2
CN(C)c1ccc(CNC2CC(C)(C)NC(C)(C)C2)cc1 | 1.2 | -17 | 1.2 | -19 | 1
CN1CCN(S(=O)(=O)c2ccc(Sc3nnc(-c4cccs4)n3-c3ccccc3)nc2)CC1 | 1 | -3 | 0.9 | 8 | 1.5
CCOC(=O)C1CCCN(c2c(NCCN3CCCCC3CC)c(=O)c2=O)C1 (stereo not given) | 1 | 0 | 0.8 | 15 | 0.9
O=C(O)CN1C(=O)C2C3C=CC(C3)C2C1=O (stereo not given) | 1 | -5 | 1.1 | -12 | 1
CSc1nc(-c2ccco2)cc(-c2ccccc2)c1C#N | 0.8 | 25 | 0.3 | 66* | 0.9
Cc1ccc(S(=O)(=O)c2c(N)n(CCC(C)C)c3nc4ccccc4nc23)cc1 | 0.6 | 43 | 0.5 | 48 | 1.4
Cc1ccc(C(=O)Oc2oc(-c3ccco3)nc2C=Nc2ccccc2)cc1 | 0.8 | 18 | 0.9 | 9 | 1.1
CCN(CC)c1ccc(NC(=O)Nc2ccccc2C(F)(F)F)cc1 | 0.8 | 17 | 1 | 2 | 0.9
Cc1ccnc(NC(=O)CCCOc2cc(=O)n(C)c3ccccc23)c1 | 1 | 1 | 1.3 | -33 | 1
CC1=CC(C)(C)Nc2ccc(OC(=O)C(C)N3C(=O)c4ccccc4C3=O)cc21 (stereo not given) | 0.6 | 36 | 0.1 | 87* | 1.3
N#Cc1nc(COc2ccc(Cl)cc2)oc1NCc1ccc2c(c1)OCO2 | 0.3 | 65* | 0.2 | 84* | 0.8
CC(C)C(=O)Nc1nnc(SCC(=O)NCc2cccs2)s1 | 1 | 3 | 1 | -2 | 1.2
O=C(CCC(=O)Nc1ccccc1)NNC(=O)c1cccs1 | 1 | -3 | 1 | -2 | 1.2
CN(C)c1ccc(N/C=C/C(=O)c2ccc(F)cc2)cc1 | 0.3 | 69* | 0.9 | 5 | 0.8
CC(NC(=O)Cc1cccs1)C(c1cccs1)N1CCN(c2ccccc2F)CC1 (stereo not given) | 0.6 | 38 | 0.5 | 54* | 0.9
O=C(Nc1nccs1)C1CCN(S(=O)(=O)c2c(Cl)cccc2Cl)CC1 | 0.1 | 92* | 0.6 | 40 | 1
O=C(O)CC(=O)Nc1ccccc1C(=O)O | 1 | -3 | 1.2 | -22 | 0.8
COc1ccc(OCc2nc(N)nc(Nc3ccccc3)n2)cc1 | 0.3 | 68* | 0.3 | 70* | 0.8
CCOC(=O)C(NC(C)=O)(Nc1ccc(S(=O)(=O)Nc2nccs2)cc1)C(F)(F)F (stereo not given) | 0.9 | 5 | 0.8 | 20 | 1.1
Cc1ccc(C)n1-c1ccc(C(=O)NCC2CCCO2)cc1 (stereo not given) | 0.4 | 58* | 0.8 | 18 | 1.6
Cc1ccccc1NC(=O)NCCc1nc2ccccc2[nH]1 | 0.4 | 60* | 0.7 | 29 | 0.9
C=CCN(C(=O)CNC(=O)c1ccco1)C(C(=O)NC1CCCCC1)c1ccccc1F (stereo not given) | 0.7 | 35 | 0.7 | 30 | 1.1
Cc1ccc2c(CC(=O)OCc3cc(=O)n4c(n3)sc3ccccc34)coc2c1 | 1.1 | -10 | 1.3 | -25 | 1
SMILES | CYP2C19 act | CYP2C19 inhib | CYP2C9 act | CYP2C9 inhib | PLAP act
CCn1c2ccccc2c2nnc(SCc3ccc(C(=O)OC)o3)nc21 | 0.5 | 48 | 0.8 | 22 | 1
Cc1ccc(C2=NN3C(C(=O)c4ccccc4)Oc4ccccc4C3C2)cc1 (stereo not given) | 0.2 | 82* | 0.3 | 70* | 1.2
CCOC(=O)N1CCC(NC(=O)CC(NS(=O)(=O)c2ccc(C)cc2)c2ccco2)CC1 (stereo not given) | 0.5 | 48 | 0.4 | 59* | 1.3
CCC(C(=O)Nc1nc(C)cs1)c1ccccc1 (stereo not given) | 0.8 | 22 | 0.7 | 33 | 0.8
CCOC(=O)Nc1ccc2c(c1)OCO2 | 0.8 | 22 | 0.9 | 10 | 0.9
CNC(=O)c1ccccc1NC(=O)c1cccc(S(=O)(=O)N2CCC(C)CC2)c1 | 0.1 | 90* | 0.3 | 73* | 1.3
N#Cc1c(NC(=O)CSc2nc(N)cc(=O)[nH]2)sc2c1CCCCCC2 | 0.4 | 58* | 0.7 | 30 | 1
COc1cc(C2CC(=O)N(CC(=O)NCc3ccco3)c3ccccc3S2)cc(OC)c1OC (stereo not given) | 0.4 | 65* | 0.3 | 71* | 1.5
O=C1CN(C(=O)CSc2nnnn2-c2ccc(Cl)cc2)c2ccccc2N1 | 0.9 | 13 | 1 | -5 | 0.8
CCOc1ccc(NC(=O)c2cnc3scc(C)n3c2=O)cc1 | 1.1 | -13 | 2.8* | -180 | 1.2
O=C(CN1CCN(Cc2ccccc2)C1=O)NCc1ccc(Cl)cc1 | 0.8 | 16 | 0.9 | 12 | 0.7
COc1ccc(-c2noc(C3CCCN(C(=O)c4ccccc4OC)C3)n2)cc1OC (stereo not given) | 1 | 5 | 0.8 | 17 | 1.6
Cc1cc(C)nc(NS(=O)(=O)c2ccc(NC(=O)CCCN3C(=O)c4ccccc4C3=O)cc2)n1 | 0.7 | 28 | 0.7 | 33 | 1.4
CCOC(=O)c1ccc(NC(=O)COc2ccc(S(=O)(=O)NC(C)CC)cc2)cc1 (stereo not given) | 0.8 | 22 | 0.7 | 34 | 1
C/C(Cl)=C/CSc1nnc2n(N)c(=O)c3ccccc3n12 | 1.2 | -15 | 1.1 | -6 | 1.1
COc1cc(C2C3C(=O)N(c4ccc(F)cc4)C(=O)C3ON2c2ccccc2)ccc1O (stereo not given) | 0.6 | 42 | 0.5 | 53* | 1.1
COC(=O)C(Cc1cnc(Cl)s1)(C(=O)OC)c1ccc([N+](=O)[O-])cc1[N+](=O)[O-] | 0.2 | 79* | 0.3 | 67* | 1.4
COc1ccc(N2C(=O)CCC(C(=O)N3CCCCCC3)C2c2ccc(OC)c(OC)c2)cc1 (stereo not given) | 1.1 | -6 | 1.1 | -6 | 1.2
O=S(=O)(c1ccc(Br)s1)N1CCN(c2ccccn2)CC1 | 0 | 99* | 0 | 98* | 0.8
CC(C)(C)n1nnnc1C(c1cccs1)N1CCN(C(=O)c2ccco2)CC1 (stereo not given) | 0.7 | 34 | 0.6 | 41 | 1.5
CCCCn1c(CNC(=O)Cc2ccccc2)nc2ccccc21 | 0.7 | 28 | 1.2 | -23 | 1
CCOC(=O)c1c(C)c(C(=O)O)n(C)c1C | 1 | 2 | 1.1 | -15 | 0.9
Cc1cccc(S(=O)(=O)c2c(N)n(/N=C/c3ccccc3)c3nc4ccccc4nc23)c1 | 1 | 2 | 0.5 | 55* | 1.4
COCCn1c(N)c(C(=O)OCc2ccccc2)c2nc3ccccc3nc21 | 0.6 | 38 | 0.4 | 62* | 1.7
Cn1c(CCNC(=O)c2ccc(Cl)cc2)n[nH]c1=S | 1 | -2 | 1.1 | -6 | 1.1
Cc1nc([N+](=O)[O-])c(Br)n1CC(=O)c1ccccc1 | 0.5 | 51* | 0.8 | 17 | 0.9
COC(=O)c1ccc(C2CC(=O)Nc3cc(OC)c(OC)c(OC)c32)cc1 (stereo not given) | 0.1 | 93* | 0.1 | 88* | 1.1
COc1ccc(Cn2nnnc2C(c2ccccc2)N2CCN(C3CCCC3)CC2)cc1 (stereo not given) | 0.2 | 78* | 0.9 | 11 | 2*
Cc1cn(Cc2ccccc2)c(=O)[nH]c1=O | 0.9 | 12 | 0.9 | 9 | 1
